The values that follow come from PubChem BioAssay (EPA / NIEHS).

What is called AC50 is the midpoint of the concentration-response curve, whichever way the signal moves.

The structures appear in SMILES notation. Records with an inconclusive call do not appear. Calls of active or inactive are those of the source. The calls were made as follows, unless noted: active = hit-call score of the fitted dose curve at least 0.9, where 1 is the maximum; inactive = score below 0.9.

Read-out in one experiment: HMG-CoA synthase (HMGCS2), HMGCS2 (gene 3158)
Nature of the experiment: CLD_HMGCS2_48hr: CellzDirect (CLD) Gene Expression Assay for HMG-CoA synthase (HMGCS2) at 48 hours (AID 2283711; active = hit-call score of the fitted dose curve at least 0.9, where 1 is the maximum). In a few lines:
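Primary human hepatocytes from two donors dosed daily for two days, 0.2% DMSO vehicle. HMGCS2 mRNA measured 48 h after dosing by quantitative nuclease protection assay with chemiluminescent read-out; induction fitted relative to DMSO, cytotoxicity flagged by microscopy.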
In the case of `O=C(O)C(F)(F)C(F)(F)C(F)(F)C(F)(F)C(F)(F)C(F)(F)C(F)(F)F`, the AC50 is 35.5 µM (active).
As to `Clc1ccccc1-c1nnc(-c2ccccc2Cl)nn1`, the outcome was inactive.
Consider `Cc1cc(C)nc(NC(=O)NS(=O)(=O)c2ccccc2C(=O)OC2COC2)n1`, for which the molecule was classed as inactive.
For `O=S(=O)(O)C(F)(F)C(F)(F)C(F)(F)C(F)(F)C(F)(F)C(F)(F)C(F)(F)C(F)(F)F`, the molecule was classed as inactive.
For the molecule `Oc1cc(Cl)ccc1Oc1ccc(Cl)cc1Cl`, the AC50 was 0.0058 µM (active).
On to `O=C(O)CCCOc1ccc(Cl)cc1Cl`, for which the call was inactive.
As to `CNC(=O)/C=C(\C)OP(=O)(OC)OC`, the call was inactive.
Still for that read-out and setting: the same measure for `CC1(C)C(C=C(Cl)Cl)C1C(=O)OC(C#N)c1ccc(F)c(Oc2ccccc2)c1` (stereo not drawn): “inactive”; for `CNC(=O)CSP(=S)(OC)OC`: “inactive”.
On the same count and under the same terms, the same measure for `O=C(O)COc1ccc(Cl)cc1Cl`: “inactive”; for `Oc1ccc(Cl)cc1Cc1ccccc1`: “inactive”.
The same measure, in the same setting: the same measure for `CC(C)(C)C(O)C(Oc1ccc(Cl)cc1)n1cncn1` (stereo not drawn): “inactive”.
As for `O=C(NC(=O)c1c(F)cccc1F)Nc1ccc(OC(F)(F)C(F)OC(F)(F)F)c(Cl)c1` (stereo not drawn), the molecule was classed as inactive.

Test system in a further experiment: not listed separately
Nature of the experiment: STM_H9_OrnithineISnorm_perc: Stemina devTOX quickPredict H9 human embryonic stem cell (hESC)-based Assay for Ornithine (ORN) Metabolite Biomarker, Normalized (AID 2283712).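 Also: ornithine released into spent medium during last day measured by mass spectrometry.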 In a few lines:
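Cells: undifferentiated H9 hESC. Dosing: 72 h, media replaced every 24 h. Sample: final 24-h conditioned media, 40% acetonitrile. Read: UPLC-HRMS ornithine area vs 13C standard, % DMSO control.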
Consider `O=C(Nc1ccccc1)Nc1cnns1`, for which the result was inactive.
The same measure, in the same setting: the same measure for `O=C(O)C(F)(F)C(F)(F)C(F)(F)C(F)(F)C(F)(F)C(F)(F)C(F)(F)F`: “inactive”.
As for `C#CCN1C(=O)COc2cc(F)c(N3C(=O)C4=C(CCCC4)C3=O)cc21`, the AC50 is 84.1 µM (active).
Turning to `O=S(=O)(O)C(F)(F)C(F)(F)C(F)(F)C(F)(F)C(F)(F)C(F)(F)C(F)(F)C(F)(F)F`, the outcome was inactive.
Consider `Oc1cc(Cl)ccc1Oc1ccc(Cl)cc1Cl`, for which the AC50 was 86.3 µM (active).
For `CCC(C)Nc1c([N+](=O)[O-])cc(C(C)(C)C)cc1[N+](=O)[O-]` (stereo not drawn), the result was inactive.
As for `CC1(C)C(C=C(Cl)Cl)C1C(=O)OC(C#N)c1ccc(F)c(Oc2ccccc2)c1` (stereo not drawn), the outcome was inactive.
As to `CC(C)(C)C(O)/C(=C\c1ccc(Cl)cc1Cl)n1cncn1` (stereo not drawn), the AC50 was 69.4 µM (active).
Same read-out and setting: the same measure for `O=S1OCC2C(CO1)C1(Cl)C(Cl)=C(Cl)C2(Cl)C1(Cl)Cl` (stereo not drawn): 36.1 µM (active); for `CCOC1Oc2ccc(OS(C)(=O)=O)cc2C1(C)C` (stereo not drawn): 86.3 µM (active).
For the molecule `CC(C)OC(=O)Nc1cccc(Cl)c1`, the outcome was inactive.
With `CCC(C)(NC(=O)c1cc(Cl)c(C)c(Cl)c1)C(=O)CCl` (stereo not drawn), the AC50 was 19.6 µM (active).
Regarding `Oc1ccc(Cl)cc1Cc1ccccc1`, the result was inactive.
On the same count and under the same terms, the same measure for `CC(C)(C)C(O)C(Oc1ccc(Cl)cc1)n1cncn1` (stereo not drawn): “inactive”; for `O=C(NC(=O)c1c(F)cccc1F)Nc1ccc(OC(F)(F)C(F)OC(F)(F)F)c(Cl)c1` (stereo not drawn): “inactive”.
